From PubChem BioAssay (NCI)
This is part of a sample that, as a whole, favours compounds with a hit. Of some 83,000 tested, about 20% had one in any assay.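 The test compound was applied at a single concentration to cells in 96-well plates for 48 hours, and percent growth was recorded.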 Values without a mark were called inactive. Active and inactive are the calls of the source. Rule for the calls: active = growth percent below 10; inactive = the rest.

What was measured:
Assay in all cases: NCI-60 one-dose screen, 48 h (100 = growth as untreated, 0 = no growth, -100 = all killed)
Conditions in all cases: 10 µM unless noted
BT-549 breast = tested on: BT-549 breast
MDA-MB-435 melanoma = tested on: MDA-MB-435 melanoma
SW-620 colon = tested on: SW-620 colon
MCF7 breast = tested on: MCF7 breast
HCT-116 colon = tested on: HCT-116 colon
HCC-2998 colon = tested on: HCC-2998 colon
KM12 colon = tested on: KM12 colon

SMILES | growth (BT-549 breast) | growth (MDA-MB-435 melanoma) | growth (SW-620 colon) | growth (MCF7 breast) | growth (HCT-116 colon) | growth (HCC-2998 colon) | growth (KM12 colon)
C=C1C(=O)O[C@H]2[C@H]1CC/C(COC(=O)/C=C/C(=O)NCc1ccc(Cn3c(=O)sn(-c4ccccc4)c3=O)cc1)=C\CC[C@@]1(C)O[C@@H]21 | -3.27% (active) | -26.6% (active) | -64.5% (active) | 5.01% (active) | -79.1% (active) | 54.4% | 49.1%
CCCCN(CCCC)CCCn1c(=O)c2sc3ncccc3c2n2nnc(-c3ccccc3)c12 | 124% | -84.2% (active) | 100% | 93.2% | 83.6% | 118% | 107%
c1ccc2c(c1)nc(-n1ccnc1)c1nc3ccccc3n12 | 45.5% | 76.1% | 65.7% | 62.5% | 52.5% | 76% | 64.9%
c1ccc2c(c1)ncn2-c1nc2ccccc2n2c1nc1ccccc12 | 91.6% | 102% | 78.4% | 7.93% (active) | 67.2% | 20.5% | 47.7%
C[C@@H](C[C@H](CCOCc1cccnc1)c1ccccc1)c1cc2ccccc2o1 | 102% | 103% | 91.6% | 106% | 75.6% | 101% | 88%
CC(C)(C)Nc1c(-c2c3ccccc3cc3ccccc23)nc2ccccn12 | 92.1% | 90.1% | 67.3% | 74.2% | 46.2% | 86% | 61.4%
CC(C)(C)CC(C)(C)Nc1c(-c2ccc(-c3ccccc3)cc2)nc2cnccn12 | 95% | 82.7% | 97.1% | 82.3% | 59.8% | 93.7% | 79.9%
CC(C)OC(=O)OCOP(=O)(OCOC(=O)OC(C)C)C1CCCN(O)C1=O (stereo unspecified) | 22.8% | 47.3% | 32.3% | 31.9% | 13.4% | 23.7% | 9.54% (active)
COc1cc(NC(=O)c2cccc(-c3cc(=O)c4c(O)c(OC)c(OC)cc4o3)c2)cc(OC)c1OC | 7% (active) | 65.4% | 73.3% | 49.4% | 44.8% | 66% | 53.9%
Cc1cc(N(CCCNc2ccnc3cc(Cl)ccc23)Cc2ccccn2)nc(N2CCCC2)n1 | 91.7% | 86.7% | 70.5% | 56.9% | 50.3% | 89.2% | 82.8%
Nc1ccc(S(=O)(=O)Nc2ccsc2-c2nc(-c3ccccc3)no2)cc1 | 59% | 3.96% (active) | 29.8% | 55.9% | 38.4% | 79.4% | 33.6%
COC(=O)c1ccc(CSc2nnc(-c3ccncc3)o2)cc1 | 104% | 106% | 108% | 96.6% | 97.6% | 110% | 109%
COc1ccc(Oc2nc(Nc3ccc(N4CCOCC4)nc3)ncc2NC(=O)c2cc(OC)cc(OC)c2)cc1 | 80.2% | 32.7% | 75.8% | 63.8% | 72.1% | 95.2% | 64%
COc1ccc(-n2ncn(CCCCCCn3cnn(-c4ccc(OC)cc4)c3=O)c2=O)cc1 | 101% | 102% | 95.2% | 92.7% | 94.5% | 110% | 97%
CC(C)n1nc(C#Cc2cccc(O)c2)c2c(N)ncnc21 | -65.4% (active) | -25.8% (active) | 0.77% (active) | 0.624% (active) | -63.8% (active) | -2.82% (active) | -7.5% (active)
C=C(C)[C@@H]1CC[C@]2(CO)CC[C@]3(C)[C@H](CC[C@@H]4[C@@]5(C)C=C(C#N)C(=O)C(C)(C)[C@@H]5CC[C@]43C)[C@@H]12 | 29.3% | 17.8% | 5.54% (active) | 1.77% (active) | 10.5% | 8.97% (active) | 6.43% (active)
C=C(C)[C@@H]1CC[C@]2(CNCCO)CC[C@]3(C)[C@H](CC[C@@H]4[C@@]5(C)CCC(N)[C@@](C)(CO)[C@@H]5CC[C@]43C)[C@@H]12 (stereo partly specified) | 68.6% | -75.7% (active) | -60.2% (active) | -54.2% (active) | -90.2% (active) | -8.22% (active) | -2.9% (active)
CCCCOc1ccc(NC(=O)n2nc(N=NN(C)C)c3ccc(Cl)cc32)cc1 | 98.8% | 106% | 106% | 85.2% | 91.3% | 113% | 110%
C=C1c2c(C)nn(-c3ccc(S(N)(=O)=O)cc3)c2N(C)C23CC1C1(C)c4c(C)nn(-c5ccc(S(N)(=O)=O)cc5)c4N(C)C(C)(CC12)C3 (stereo unspecified) | 49.6% | 32.9% | 39.2% | 15.9% | 14.4% | 47% | 33.1%
Cn1cc(Nc2nccc(-c3ccc(N4CCCC4)c(C#N)c3)n2)cn1 | 37.7% | 0.731% (active) | 14.2% | 27.3% | 11.5% | 59.8% | 31.6%
Cc1nc2ccc(C(=O)NCc3cc(C(=O)O)c(C)o3)cc2nc1C | 96.1% | 96.2% | 99.3% | 101% | 95.5% | 98% | 92.3%
C[C@H]1[C@H]2C3=CC[C@@H]4[C@@]5(C)C/C(=C/c6ccncc6)C(=O)C(C)(C)[C@@H]5CC[C@@]4(C)[C@]3(C)CC[C@@]2(C(=O)N2CCN(C)CC2)CC[C@@H]1C | 89.3% | 81.9% | 83.1% | 58.5% | 55.4% | 82.9% | 67.5%
C=C(C)[C@@H]1CC[C@]2(C(=O)NCC(=O)O)CC[C@]3(C)[C@H](CC[C@@H]4[C@@]5(C)Cc6c([nH]c7ccccc67)C(C)(C)[C@@H]5CC[C@]43C)[C@@H]12 | 65.7% | 87.1% | 85% | 81.4% | 77.4% | 98.4% | 88.1%
Cc1cnc(Nc2ccc(OCCN3CCCC3)cc2)nc1NCc1ccco1 | 78.2% | 84.1% | 67.5% | 50.8% | 40.5% | 87% | 22.7%
Oc1ccccc1-c1nc2ccccn2c1NCCN1CCOCC1 | 99.2% | 102% | 94.8% | 96.7% | 93.9% | 101% | 91.2%

SMILES | growth (BT-549 breast) | growth (MDA-MB-435 melanoma) | growth (SW-620 colon) | growth (MCF7 breast) | growth (HCT-116 colon) | growth (HCC-2998 colon) | growth (KM12 colon)
N#Cc1cccc(-c2nc3ccccn3c2NCCN2CCOCC2)c1 | 93.3% | 102% | 95.5% | 90.4% | 89.9% | 96.1% | 88.6%
CCCCCCN(CCCCCC)CC(O)c1cccc2ccc(Cl)cc12 (stereo unspecified) | 99.2% | 69.9% | 35.7% | 56.5% | 16.7% | 13.1% | 44.5%
Clc1ccc2c(NCCCN3CCN(c4nc(N5CCOCC5)nc5ccccc45)CC3)ccnc2c1 | 59.3% | -86.5% (active) | -20.3% (active) | -3.49% (active) | -0.752% (active) | -57.5% (active) | 25%
CS(=O)(=O)c1ccc(-c2[nH]c3ccc(F)cc3c2/C=N/O)cc1 | 91% | 99.6% | 110% | 82.9% | 87.9% | 110% | 101%
O=S(=O)(Nc1ccsc1-c1nc(-c2ccccc2)no1)c1cc(Cl)cc(Cl)c1 | 99.5% | 88.9% | 95.8% | 92.4% | 89.9% | 104% | 93.2%
O=C1N/C(=N/O)S/C1=C/c1cn(-c2ccccc2)nc1-c1ccccc1 | 92.3% | 106% | 107% | 82.2% | 82.4% | 126% | 86.4%
COc1cc2oc(-c3cccc(C(=O)Nc4ccc(C#N)cc4)c3)cc(=O)c2c(O)c1OC | 44.7% | 68.3% | 78% | 48.5% | 55.5% | 83.1% | 38.9%
C=CC(=O)Nc1cccc(C)c1Nc1cc(-c2cccnc2Cc2c(C)c(OC)cc(OC)c2C)ncn1 | 5.86% (active) | 19.9% | 24.8% | 8.59% (active) | 15.8% | 71.1% | 17.6%
Cc1c(C(=O)O[C@H]2[C@@H]3[C@H](C)CC[C@H]3[C@]3(C)O[C@@]2(C2CCCCC2)C[C@H]3OC(=O)CO)ccc2ccccc12 | 33.4% | 39% | 18.7% | 3.27% (active) | 3.42% (active) | 5.5% (active) | 27.9%
C[C@H]1[C@H](C)CC[C@]2(C(=O)N3CCN(C)CC3)CC[C@]3(C)C(=CC[C@@H]4[C@@]5(C)C/C(=C/c6cccnc6)C(=O)C(C)(C)[C@@H]5CC[C@]43C)[C@H]12 | -81.2% (active) | -65.1% (active) | -49.9% (active) | -73.8% (active) | -88.2% (active) | -92.3% (active) | -89.3% (active)
O=C1C(Cl)C(c2ccccc2Cl)N1n1cnnc1 (stereo unspecified) | 97.3% | 103% | 94.5% | 97.4% | 96.4% | 98.4% | 96.9%
CCCc1nc2ccccn2c1Nc1ccc(C(=O)NO)cc1 | 98.1% | 90.2% | 86.3% | 79.6% | 85.4% | 91.4% | 97.1%
COc1ccc(NC(=O)c2cccc(-c3cc(=O)c4c(O)c(OC)c(OC)cc4o3)c2)cc1 | 31% | 105% | 102% | 93.3% | 70.5% | 101% | 103%
C=C1C(=O)O[C@H]2[C@H]1CC/C(Cn1cc(CNCCc3c[nH]c4ccc(Cl)cc34)nn1)=C\CC[C@@]1(C)O[C@@H]21 | 74.7% | 68% | 2.69% (active) | 42.9% | 11.2% | 103% | 82.9%
CN1CCN(C(=O)[C@@]2(C)CC[C@]3(C)CC[C@]4(C)C(=CC[C@@H]5[C@@]6(C)C/C(=C/c7ccncc7)C(=O)C(C)(C)[C@@H]6CC[C@]54C)[C@@H]3C2)CC1 | 55.6% | 44.6% | 31.6% | 23.3% |  | 58.1% | 36.6%
COc1ccc(Oc2nc(Nc3ccc(N4CCCCC4)nc3)ncc2NC(=O)c2cc(OC)cc(OC)c2)cc1 | 56.5% | -30.6% (active) |  | 9.76% (active) | 18.8% | 65.8% | 20.2%
CCOc1cc(C2C(Cl)C(=O)N2n2cnnc2)ccc1O (stereo unspecified) | 93% | 96.2% | 97.2% | 97.5% | 93.3% | 99.7% | 99.1%
Cc1ccc(S(=O)(=O)Nc2sccc2-c2nc(-c3ccccc3)no2)cc1 |  | 95.6% | 97% | 93.1% | 85.9% | 97.8% | 90.1%
CC1(C)C(=O)/C(=C\c2cccnc2)C[C@]2(C)[C@H]3CC=C4[C@@H]5C[C@@](C)(C(=O)O)CC[C@]5(C)CC[C@@]4(C)[C@]3(C)CC[C@@H]12 |  | 103% |  | 87.7% | 91.9% | 108% | 99.2%
CCN(CC)N=Nc1nn(C(=O)Nc2ccc(Cc3ccccc3)cc2)c2ccc(Cl)cc12 |  | 43% | 44.4% | 40.4% | 44% | 43.2% | 56.6%
COc1ccc(NC(=O)C(=O)c2c[nH]c3ccc(F)cc23)cc1 |  | 95.5% | 99.9% | 86.3% |  | 109% | 94.5%
COc1ccc(-c2nc3sc4c(c3c(=O)[nH]2)CCCC4)c2ccccc12 |  | -70.3% (active) | 18.9% | 9.63% (active) | 10.7% | 12.3% | 7.22% (active)
Cc1nc(C)c(-c2nn3c(-c4cccc(F)c4)nnc3s2)s1 |  | 95.2% | 96.8% | 99.8% |  | 105% | 99%
C=C(CNCCc1ccc(O)cc1)[C@@H]1CC[C@]2(COC3CCCCO3)CC[C@]3(C)[C@H](CC[C@@H]4[C@@]5(C)CCC(N)C(C)(C)[C@@H]5CC[C@]43C)[C@@H]12 (stereo partly specified) |  | -95% (active) | -77.4% (active) | -79.8% (active) | -91.3% (active) | -84.7% (active) | -85.7% (active)
